From PubChem BioAssay (NCI)
This is part of a sample that, as a whole, favours compounds with a hit. Of some 83,000 tested, about 20% had one in any assay.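 Cells were grown in 96-well plates and exposed to the test compound at a single concentration for 48 hours; results are reported as percent growth, with values below 10 considered active.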 Active and inactive are the calls of the source.

Assays:
Assay in all cases: NCI-60 one-dose screen, 48 h (100 = growth as untreated, 0 = no growth, -100 = all killed)
Details in all cases: 10 µM unless noted
NCI-H23 lung = tested on: NCI-H23 lung
NCI-H226 lung = tested on: NCI-H226 lung
NCI-H322M lung = tested on: NCI-H322M lung
HOP-62 NSCLC = tested on: HOP-62 NSCLC
NCI-H460 lung = tested on: NCI-H460 lung
HOP-92 NSCLC = tested on: HOP-92 NSCLC
NCI-H522 lung = tested on: NCI-H522 lung
A549/ATCC NSCLC = tested on: A549/ATCC NSCLC
786-0 renal = tested on: 786-0 renal
COLO 205 colon = tested on: COLO 205 colon
DU-145 prostate = tested on: DU-145 prostate
K-562 leukemia = tested on: K-562 leukemia
MALME-3M melanoma = tested on: MALME-3M melanoma
MDA-MB-231 breast = tested on: MDA-MB-231 breast
RXF 393 renal = tested on: RXF 393 renal
SF-268 CNS = tested on: SF-268 CNS
SF-295 CNS = tested on: SF-295 CNS
SF-539 CNS = tested on: SF-539 CNS
UACC-257 melanoma = tested on: UACC-257 melanoma
M14 melanoma = tested on: M14 melanoma

Measured: growth

c1cc2[nH]ncc2cc1-c1nc2ccc3[nH]ncc3c2c2c1CCCC2
inactive: NCI-H23 lung 12.9% | NCI-H226 lung 29.4% | NCI-H322M lung 23.7% | HOP-62 NSCLC 22.7% | NCI-H460 lung 13.6% | HOP-92 NSCLC 16.9% | 786-0 renal 19.7% | DU-145 prostate 23.3% | K-562 leukemia 15.3% | MALME-3M melanoma 12.1% | MDA-MB-231 breast 31.1% | SF-268 CNS 25.1% | SF-295 CNS 19.4% | UACC-257 melanoma 20.2%
active: NCI-H522 lung -28.2% | A549/ATCC NSCLC 5.84% | COLO 205 colon 3.57% | RXF 393 renal -15.8% | SF-539 CNS -7.82% | M14 melanoma 2.16%

CNC(=O)c1c(NC(=O)c2ccc(C(F)(F)F)cc2)sc2c1CCC(=O)C2
active: NCI-H23 lung -5.25% | NCI-H226 lung 9.17% | NCI-H460 lung 4.57% | HOP-92 NSCLC -35.8% | NCI-H522 lung -26.1% | COLO 205 colon -36.1% | K-562 leukemia 7.84% | MALME-3M melanoma -9.54% | MDA-MB-231 breast -37.1% | RXF 393 renal -7.89% | SF-268 CNS 9.61% | SF-295 CNS -9.06% | SF-539 CNS -58.6% | UACC-257 melanoma 1.26% | M14 melanoma -11.6%
inactive: NCI-H322M lung 29.5% | HOP-62 NSCLC 14.5% | A549/ATCC NSCLC 13.7% | 786-0 renal 10.3% | DU-145 prostate 29%

OCCNCCCOc1ccc2ncnc(Nc3ccc(Oc4cccc(C(F)(F)F)c4)c(Cl)c3)c2c1
active: NCI-H460 lung -82.5% | 786-0 renal -4.05% | COLO 205 colon -27.7% | K-562 leukemia 1.39% | MDA-MB-231 breast -18% | RXF 393 renal -49.3% | SF-539 CNS -46.3% | M14 melanoma -60.3%
inactive: NCI-H23 lung 63.8% | NCI-H226 lung 85.2% | NCI-H322M lung 21.5% | HOP-62 NSCLC 66.5% | HOP-92 NSCLC 40.5% | NCI-H522 lung 30.8% | A549/ATCC NSCLC 23.8% | DU-145 prostate 16.3% | MALME-3M melanoma 41.1% | SF-268 CNS 56% | SF-295 CNS 39.7% | UACC-257 melanoma 54.9%

CC(=O)OCc1nc(C#N)c(N(C)C)o1
inactive: NCI-H23 lung 102% | NCI-H226 lung 97.3% | NCI-H322M lung 99.8% | HOP-62 NSCLC 91.4% | NCI-H460 lung 103% | HOP-92 NSCLC 83% | NCI-H522 lung 90.3% | A549/ATCC NSCLC 92.5% | 786-0 renal 95% | COLO 205 colon 105% | DU-145 prostate 110% | K-562 leukemia 99.2% | MALME-3M melanoma 97.8% | MDA-MB-231 breast 94.9% | RXF 393 renal 87.6% | SF-268 CNS 99.6% | SF-295 CNS 108% | SF-539 CNS 92.1% | UACC-257 melanoma 92.8% | M14 melanoma 99.8%

O=C(Nc1nc2ccc(F)cc2s1)c1cccnc1Nc1ccc(Cl)cc1
inactive: NCI-H226 lung 44.1% | NCI-H322M lung 30.9% | HOP-62 NSCLC 75.6% | NCI-H522 lung 21.1% | A549/ATCC NSCLC 31% | 786-0 renal 56.2% | COLO 205 colon 49.8% | DU-145 prostate 44.3% | MDA-MB-231 breast 50.7% | RXF 393 renal 59.8% | SF-268 CNS 37.2% | SF-295 CNS 17.4% | SF-539 CNS 50.3% | UACC-257 melanoma 43% | M14 melanoma 53.8%
active: NCI-H23 lung 9.97% | NCI-H460 lung 9.26% | HOP-92 NSCLC 0.414% | K-562 leukemia 5.7% | MALME-3M melanoma 3.74%

O=c1oc2ccccc2cc1C1=NN=C(SCc2ccccc2)SC1
inactive: NCI-H23 lung 94.9% | NCI-H226 lung 96.6% | NCI-H322M lung 102% | HOP-62 NSCLC 82.9% | NCI-H460 lung 112% | HOP-92 NSCLC 87.2% | NCI-H522 lung 89.2% | A549/ATCC NSCLC 96.6% | 786-0 renal 94.8% | COLO 205 colon 113% | DU-145 prostate 100% | K-562 leukemia 91.4% | MALME-3M melanoma 99.3% | MDA-MB-231 breast 101% | RXF 393 renal 109% | SF-268 CNS 97.1% | SF-295 CNS 98.9% | SF-539 CNS 96.5% | UACC-257 melanoma 110% | M14 melanoma 95.7%

C=CCn1c(SCC(=O)NCc2cc(C)c(O)c(C)c2)nc2ccc(Cl)cc2c1=O
inactive: NCI-H23 lung 101% | NCI-H226 lung 87.2% | NCI-H322M lung 97% | HOP-62 NSCLC 101% | NCI-H460 lung 107% | HOP-92 NSCLC 82.2% | NCI-H522 lung 94.1% | A549/ATCC NSCLC 106% | 786-0 renal 92.5% | DU-145 prostate 105% | K-562 leukemia 58.6% | MALME-3M melanoma 98.8% | MDA-MB-231 breast 111% | RXF 393 renal 98.6% | SF-268 CNS 99.2% | SF-295 CNS 91.1% | SF-539 CNS 101% | UACC-257 melanoma 102% | M14 melanoma 115%

CN1CCN(Cc2ccc(NC(=O)c3cncc(C#Cc4cnc(N)c5ccccc45)c3)cc2C(F)(F)F)CC1
active: NCI-H23 lung -74.1% | NCI-H226 lung -91% | NCI-H322M lung -87.1% | HOP-62 NSCLC -74.7% | NCI-H460 lung -77.3% | HOP-92 NSCLC -74.4% | NCI-H522 lung -73.2% | A549/ATCC NSCLC -89.1% | 786-0 renal -79.6% | COLO 205 colon -78.1% | DU-145 prostate -97.6% | K-562 leukemia -13.3% | MALME-3M melanoma -88.6% | MDA-MB-231 breast -86.2% | RXF 393 renal -96.2% | SF-268 CNS -61.1% | SF-295 CNS -87.4% | SF-539 CNS -97.8% | UACC-257 melanoma -90.1% | M14 melanoma -79.3%
